From PubChem BioAssay (NCI)
This is part of a sample that, as a whole, favours compounds with a hit. Of some 83,000 tested, about 20% had one in any assay.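 For each line, cells grew in 96-well plates with the test compound present at a single concentration for 48 hours.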 Values without a mark were called inactive. Calls of active or inactive are those of the source. How the source made its calls: active means growth percent below 10; inactive means the rest.

tested on: OVCAR-4 ovarian; experiment: NCI-60 one-dose screen, 48 h (100 = growth as untreated, 0 = no growth, -100 = all killed); details: 10 µM unless noted

| SMILES | growth |
| --- | --- |
| COc1ccc(-c2cn(-c3cccc(C(=O)/C=C/c4ccc(O)c(OC)c4)c3)c(=O)[nH]2)cc1 | 33.6% |
| Cc1ccccc1N1C(c2ccccc2)=NNC12C=CC(=O)c1c(O)cccc12 (centres undefined) | 61.3% |
| COc1cc(Nc2ccnc3ccc(Br)cc23)cc(OC)c1OC | 62.5% |
| CN1CCN(Cc2ccc(NC(=O)c3cncc(C#Cc4ccc(N)nc4)c3)cc2C(F)(F)F)CC1 | -8.78% (active) |
| COc1ccc(Sc2[nH]c(C=O)c3ccccc23)cc1 | 60.3% |
| COCCOCCOCc1n(Cc2ccc3ccccc3n2)c2ccccc2[n+]1Cc1ccc2ccccc2c1 | 9.99% (active) |
| COc1ccc(C2C3CCc4ccccc4C3=NN2C(=O)c2cc(OC)c(OC)c(OC)c2)cc1O (centres undefined) | 103% |
| O=c1[nH]cnc2nc[nH]c12 | 94.5% |
| CC(=O)O[C@H]1[C@H](CC#CC#CC[C@@H]2C[C@]3(C)[C@H]4CC=C5[C@H]6[C@@H](C)[C@H](C)CC[C@]6(C(=O)NCCN(CCN)CCN)CC[C@@]5(C)[C@]4(C)CC[C@H]3C(C)(C)[C@H]2OC(C)=O)C[C@]2(C)[C@H]3CC=C4[C@H]5[C@@H](C)[C@H](C)CC[C@]5(C(=O)NCCN(CCN)CCN)CC[C@@]4(C)[C@]3(C)CC[C@H]2C1(C)C | 97.4% |
| Fc1ccc2nc(-c3ccc(-c4noc(-c5ccc(Cl)cc5)n4)cc3)[nH]c2c1 | 114% |
| CCNS(=O)(=O)c1ccc(C)cc1 | 103% |
| OC(c1cc(-c2ccc(C(F)(F)F)cc2)nc(-c2ccc(C(F)(F)F)cc2)c1)C1CCCCN1 (centres undefined) | -92% (active) |
| CC1(C)C(N(O)C(=O)Nc2ccc(Cl)cc2)N(c2ccc(Cl)cc2)C(=O)N1CC(=O)N/N=C/C=C/c1ccc([N+](=O)[O-])o1 (centres undefined) | 14.9% |
| Cc1cc(N=Nc2ccc(-c3ccc(N=Nc4ccc(O)c(C(=O)O)c4)cc3)cc2)c(N)c(N=Nc2ccc(C(=O)O)cc2)c1N | 97.1% |
| NC(N)=N/N=C\c1cccc(OCc2ccccc2)c1 | 64.3% |
| CNC(=O)c1ccccc1Sc1ccc2c(/C=C/c3ccccn3)n[nH]c2c1 | 34.2% |
| CC(=O)c1c(C)nc(-c2cc(C)cc(Cl)c2)nc1-c1cccc(Oc2ccccc2)c1 | 85.1% |

| SMILES | growth |
| --- | --- |
| CCN(CC)Cc1cc(Nc2nc(NC3CCC(N(C)C)CC3)c3ccccc3n2)ccc1OC (centres undefined) | 52.1% |
| Cc1nc2c(-c3cnc(N)nc3)nc(N3CCOCC3)nc2n1C(C)C | -3.01% (active) |
| C[C@@H]1C[C@H](N)C[C@H](c2ccncc2NC(=O)c2ccc(F)c(-c3c(F)cccc3F)n2)C1 | 53.2% |
| Nc1nonc1-c1nc2ccccc2n1Cc1ccc(F)cc1 | 66.9% |
| C=CC[C@]1(O)CC[C@H]2[C@@H]3CCc4cc(O)ccc4[C@H]3CC[C@@]21C | 94.3% |
| [Ag].[Ag].[NH-]S(=O)(=O)c1ccc(N=Nc2cc(N=Nc3ccc(S([NH-])(=O)=O)cc3)c3c(NC(=O)C(Cl)Cl)cccc3c2OC(=O)C(Cl)Cl)cc1.[c-]1nccs1.[c-]1nccs1 | 110% |
| CCCCCCCCCCCCCCC(C(=O)OCC)C(=O)OCC | 109% |
| CN(C)c1ccc(C(c2ccccc2)c2ccc(N(C)C)cc2)cc1 | 99.8% |
| Cc1n(Cc2ccc3ccccc3n2)cc[n+]1Cc1ccc2ccccc2c1 | 7.17% (active) |
| FC(F)(F)c1ccc(/C=N/Nc2nnc3n2N=C(c2ccc(Cl)cc2)CS3)cc1 | 17.4% |
| CS(=O)(=O)Nc1cc(-c2cc3ncc(C#N)c(Nc4ccc(Oc5ccccc5)c(Cl)c4)c3s2)cnc1Cl | 57.6% |
| Cc1cc(C)c2c(n1)sc1c(Nc3ccc(O)cc3)ncnc12 | 90.6% |
| c1ccc(C2=Nc3ccccc3SC2)cc1 | 91.5% |
| COc1cc2c(cc1OCCCOc1cc3c(cc1OC)C(=O)N1CCC[C@H]1C=N3)C=CC(C)(C)O2 | 110% |
| O=[N+]([O-])c1cccc(N=C(Nc2cccc([N+](=O)[O-])c2)c2ccccc2)c1 | 84.7% |
| C=CCn1c(C)nc2cc(Nc3nc(N4CCOCC4)nc4nc[nH]c34)ccc21 | 88.4% |
| C=C1NC(=O)C(C(C)CC)NC(=O)C2CSCC(NC(=O)CCC(=O)O)C(=O)NC(Cc3ccccc3)C(=O)NC(C)C(=O)NC(CC(C)CC)C(=O)NC(C(=O)NC(Cc3ccccc3)C(=O)N3CCCC3C(=O)N2)C(C)OC(=O)C(CO)NC(=O)C(C(O)COC)N(C)C(=O)C(C(C)C)NC(=O)C(CC(C)CC)NC1=O (centres undefined) | 55.6% [6 µM] |
